# Compound activity (PubChem BioAssay)
# Shown are actives, neighbours in structure and some others; about 21% of the full set was active somewhere.
# Sm TGR block = qHTS Assay for the Inhibitors of Schistosoma Mansoni Peroxiredoxins. Schistosoma mansoni thioredoxin glutathione reductase (TGR), Q962Y6. purified TGR, DTNB reduction, TNB absorbance 405 nm. Potency, µM (series often up to 114 µM), hits mostly inhibitors. 360,000 compounds, 3% hits. AID 485364, 2010; note: nearly all actives have a fitted effect of over 60% in size
#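 TGR 20 nM + NADPH 100 uM (dispensed conc.), cpd preinc 15 min RT; start with NADPH (500 uM addition) then DTNB (15 mM addition). Kinetic TNB absorbance, 405 nm filter. Four-parameter Hill fit across titration.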
# Cycloheximide cs = Cycloheximide Counterscreen for Small Molecule Inhibitors of Shiga Toxin; cell reporter, cycloheximide protein synthesis inhibition counterscreen; max response, %; 300,000 compounds, 12% hits; in the data active = max response mostly above about 13%, no sharp cut-off; inactive = mostly below about 14%; note: read at 38.3 µM for the half of the compounds with a filed dose
# Pf growth 48h = Primary qHTS for delayed death inhibitors of the malarial parasite plastid, 48 hour incubation; 310,000 compounds, 5.9% hits; Potency, µM (highest dose often 28.7 µM), hits mostly inhibitors; P. falciparum luciferase growth in erythrocytes, 48 h; AID 504832, 2011
#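 In quantitative HTS format, infected erythrocytes bearing luciferase-reporter parasites were treated for a single generation at 37 C. Luminescence after adding detection reagent served as the growth measure.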
# Shiga toxin inh = A qHTS for Small Molecule Inhibitors of Shiga Toxin; inhibition, % at 38.7 µM; AID 2315, 2010; 290,000 compounds, 9.2% hits; Vero cells, Shiga toxin protein synthesis inhibition reporter; in the data active = inhibition mostly above about 28%, no sharp cut-off; inactive = mostly below about 43%
# NS1 function inh = qHTS Assay for Inhibitors of Influenza NS1 Protein Function | 270,000 compounds, 0.4% hits | Potency, µM (top dose mostly 46.1 µM); calls by dose curve; note: actives are rising curves; nearly all actives have a fitted effect of over 50% in size
#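 OD600 was taken as the measure of yeast growth restored by compound in an NS1-expressing S. cerevisiae strain. Cells had been washed out of glucose medium and diluted 1:100 into galactose -URA medium, pH 6.0.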
# Pf growth 96h = Primary qHTS for delayed death inhibitors of the malarial parasite plastid, 96 hour incubation; P. falciparum luciferase reporter growth, 96 h; Potency, µM (highest dose often 28.7 µM), usual class: inhibitors; 320,000 compounds, 6.9% hits; AID 504834, 2011
#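 P. falciparum expressing integrated firefly luciferase, in erythrocytes at 2% hematocrit, 0.05% parasitemia, incubated with compounds 96 h at 37 C, 5% CO2. Growth inhibition read as loss of luminescence; two-generation exposure targets delayed-death apicoplast inhibitors.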
# Hits are given with their value; – = inactive; ? = inconclusive; · = no result given; ! = repeats disagree; [ ] = dose if it differs, or a comment. Unless noted, calls come from the whole dose curve; as a rule, active = well fitted curve in the direction sought with a large enough effect; inconclusive = small, poorly fitted or top-dose-only effect, or another doubt; inactive = no such curve, though single readings can be large; an effect the other way counts as inactive or inconclusive.
SMILES,Sm TGR block,Cycloheximide cs,Pf growth 48h,Shiga toxin inh,NS1 function inh,Pf growth 96h
N#C/C(=C\c1ccc(-c2ccc(C(=O)O)cc2)o1)C(=O)Nc1ccccc1C(=O)O,–,·,·,·,·,·
O=C1C=C(N2CCOCC2)C2(CCCCC2)O1,–,28,?,–,–,–
CCc1cc2c(=O)c(-c3nc4ccccc4n3C)c(COCC(=O)O)oc2cc1O,–,–,–,–,–,–
CC(=O)Nc1ccc(S(=O)(=O)c2ccc(N)cc2)cc1,–,18!,–,24!,–,–
CSc1ccccc1NC(=O)c1cnc2scc(C)n2c1=O,–,25,–,28,–,–
O=C(OCC(=O)N1CCCCCC1)c1n[nH]c(=O)c2ccccc12,–,–,–,–,–,–
CC1CCCCC1NC(=O)/C(C#N)=C/c1ccc(F)c(F)c1 (configuration not stated),–,–,11.7µM,–,–,?
C=CCO/N=C(/C)c1ccc(Oc2cnccn2)cc1,–,27,–,47,·,–
CCn1cc(C=C2C(=O)N(C)C(=O)N(C)C2=O)c2ccccc21,–,–,–,·,–,0.12µM
COc1cc(C2=NOC(C(=O)Nc3cc(C)on3)C2)cc(OC)c1OC (configuration not stated),–,–,–,–,–,–
Cc1cc(C)cc(N2Cc3ccccc3C2)c1,?,–,·,–,–,4.1µM
O=C(CN1CCc2ccccc2C1)c1cccs1,–,48.7,?,81.6,–,·
CCC(C)COC(=O)C(C#N)c1nc2ccccc2nc1N1CCCCC1 (configuration not stated),–,–,?,–,–,–
O=C(NCc1ccco1)c1cccc(-c2nnc(-c3ccccc3)o2)c1,–,22,?,49,–,·
Nc1c(Cl)c(Cl)nc(C(=O)N/N=C/c2ccco2)c1Cl,–,–,–,–,–,?
C/C(=N\NC(=O)CSc1nc(C)cc(C)n1)c1cccc([N+](=O)[O-])c1,–,–,–,–,–,–
CSc1c(CC(=O)Nc2ccccc2C(F)(F)F)n(Cc2ccccc2)c2ccccc12,–,–,?,–,–,9.3µM
CCCc1ccc2c(N)c(C#N)sc2n1,–,–,–,–,–,–
CCOc1ccccc1N(CC(=O)Nc1ccccc1C(=O)N1CCOCC1)S(C)(=O)=O,–,–,–,–,–,10µM
CN(C)c1cccc2c(C=C(C#N)C#N)ccc(N(C)C)c12,25µM,–,–,–,–,–
CCc1nnc(NC(=O)CSc2nccn2Cc2ccc(Cl)cc2)s1,–,·,·,·,·,·
N#CC1=C(N)Oc2c(ccc3cccnc23)C1c1ccccc1 (configuration not stated),39.8µM,–,13.1µM,–,–,?
CCc1ccc(OCC(=O)Nc2nnc(-c3ccco3)s2)cc1,–,–,–,–,–,–
COc1ccccc1NC(=O)CCC(=O)Nc1ccccc1OC,–,–,–,–,–[9.22 µM],–
COc1ccc(C(=O)/C=C2\NCCc3cc(OC)c(OC)cc32)cc1OC,–,–,10µM,–,–,13µM
SMILES,Sm TGR block,Cycloheximide cs,Pf growth 48h,Shiga toxin inh,NS1 function inh,Pf growth 96h
FC(F)(F)c1cccc(-n2cc(-c3ccccc3)[nH]c2=S)c1,–,–,12µM,–,?,–
COc1ccc(C(O)c2nccc3cc(OC)c(OC)cc23)cc1OC (configuration not stated),–,–,–,–,·,–
COc1ccc(NC(=S)NC(=O)C2CCC2)cc1,?,40,–,43,–,–
O=C(NCc1ccco1)c1cccc(NC(=O)c2ccco2)c1,45µM,–,–,–,–,·
O=C(COC(=O)[C@H](Cc1ccccc1)NC(=O)c1cccs1)NC1CC1,–,–,–,–,–,–
C/C(=N\Nc1cccc([N+](=O)[O-])c1)c1cc(F)ccc1O,–,47,–,109,–,–
C=C1CCO[C@@]2([C@H](O)[C@@](C)(O)CO)NC(=O)[C@]1(O)NC2=O,·,·,·,·,–,·
CCOc1ccccc1/C=C(/C#N)C(N)=O,–,–,–,–,?,?
CC(Sc1nnnn1-c1ccc(O)cc1)C(=O)NNC(=O)c1ccc(F)cc1 (configuration not stated),–,·,–,·,·,–
COc1cccc(-n2c(N)c(C#N)c3ccc([N+](=O)[O-])cc3c2=O)c1,–,–,–,–,–,–
Cc1ccc(NC(=O)CSc2nc3ccc(NC(=O)c4cccs4)cc3s2)c(C)c1,–,·,·,·,·,·
O=C(CN1C(=O)C2CC=C(Cl)CC2C1=O)Nc1ccc(C(=O)O)cc1 (configuration not stated),–,–,–,–,–,13µM
CNS(=O)(=O)c1cc(N)ccc1C,–,–,–,–,–,–
O=C(Oc1ccccc1)c1cc2ccccc2oc1=O,–,–,–,–,·,–
NCCCNCCCCNCCCNC(=O)CCc1ccc(O)cc1,·,–,·,–,·,·
O=c1[nH]c(Cc2ccc(F)cc2)nc2scc(-c3ccc(F)cc3)c12,–,17,–,–,–,?
Cc1ccc(-c2nnn(CC(=O)N(CC3CCCO3)C(C(=O)NC3CCCC3)c3ccc(O)cc3)n2)o1 (configuration not stated),–,–,–,–,–,–
Cc1ccc(S(=O)(=O)N2CCCCC2)cc1NC(=O)COC(=O)C1=COCCO1,–,–,–,–,·,–
COc1cc(SC)ccc1C(=O)NCCN1CCOCC1,–,–,–,–,–,–
S=c1[nH]c(-c2ccccc2)cn1/N=C/c1ccncc1,–,–,?,–,–,?
O=C(Nc1cccc(F)c1F)C1CCN(c2ncccn2)CC1,–,·,·,·,·,·
CCOC(=O)N1CCN(C(=O)/C=C/c2c(C)nn(-c3ccc(F)cc3)c2Cl)CC1,–,–,?,–,·,–
O=C(Nc1ccccc1)Nc1cccc(Cl)c1,–,55.6,·,106.9,–,?
CCC(C)(C)C1CCC(NC(=O)c2ccc(S(=O)(=O)N3CCOCC3)cc2)CC1 (configuration not stated),–,·,10.4µM,·,·,14.7µM
O=C(NCc1ccco1)C1CC(O)CN1C(=O)Nc1ccccc1 (configuration not stated),–,–,–,–,–,–
O=C(Nc1ccc(-c2nc3ccccc3o2)cc1)c1ccc(N2CCOCC2)c([N+](=O)[O-])c1,–,8.5,–,–,–,?
Cc1ccc2oc(-c3ccco3)cc(=O)c2c1,·,38.5,–,71.3,–,–
O=C(NCc1ccncc1)C12CC3CC(CC(Cl)(C3)C1)C2,–,–,–,–,–,–
